For one sequence, binding signal results are on record in paper PMC7862700, “An all-to-all approach to the identification of sequence-specific readers for epigenetic DNA modifications on cytosine”.

Holding throughout (assay): DAPPL (digital affinity profiling via proximity ligation, sequencing); 10 mM Tris-HCl pH 7.5, 50 mM NaCl, 1 mM DTT, 4% glycerol, room temperature, 30 min; GST-TFs on glutathione beads, 16-mer random dsDNA library, 0.1% formaldehyde crosslink after washing; high values mean tight binding
For one assay, the target named is T1, FEV (Homo sapiens, UniProt Q99581 1-238).
T1 sequence: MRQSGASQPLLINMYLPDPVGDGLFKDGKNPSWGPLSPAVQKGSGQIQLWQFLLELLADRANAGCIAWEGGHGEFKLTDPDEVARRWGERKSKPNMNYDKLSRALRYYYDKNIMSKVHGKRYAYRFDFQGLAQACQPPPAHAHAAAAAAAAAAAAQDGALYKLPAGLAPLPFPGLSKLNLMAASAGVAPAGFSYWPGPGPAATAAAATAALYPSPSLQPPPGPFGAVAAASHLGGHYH
The note with it: protein: recombinant; tags: N-terminal GST; dsDNA, one strand shown. In short, it runs like this: (§1)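 Binding signal is defined as a hexamer's read frequency for one factor over its frequency for the tag-only sample. To obtain reads, GST-fused human transcription factors were expressed in yeast, captured on glutathione beads, barcoded with DNA and pooled with that sample. Pools met 200 nmole of a 16-mer random double-stranded DNA library in Tris/NaCl/DTT/glycerol buffer for 30 min at room temperature before washing, 0.1% formaldehyde crosslinking, proximity ligation (BsaI/T4 ligase, 1 h, 37 °C), PCR and Illumina NextSeq500 sequencing.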

The target in another assay is ETV5 (Homo sapiens, UniProt P41161 1-510). The conditions noted are these: protein: recombinant; tags: N-terminal GST; dsDNA, one strand shown. In short, it runs like this: as §1
Sequence of ETV5 (P41161 whole entry): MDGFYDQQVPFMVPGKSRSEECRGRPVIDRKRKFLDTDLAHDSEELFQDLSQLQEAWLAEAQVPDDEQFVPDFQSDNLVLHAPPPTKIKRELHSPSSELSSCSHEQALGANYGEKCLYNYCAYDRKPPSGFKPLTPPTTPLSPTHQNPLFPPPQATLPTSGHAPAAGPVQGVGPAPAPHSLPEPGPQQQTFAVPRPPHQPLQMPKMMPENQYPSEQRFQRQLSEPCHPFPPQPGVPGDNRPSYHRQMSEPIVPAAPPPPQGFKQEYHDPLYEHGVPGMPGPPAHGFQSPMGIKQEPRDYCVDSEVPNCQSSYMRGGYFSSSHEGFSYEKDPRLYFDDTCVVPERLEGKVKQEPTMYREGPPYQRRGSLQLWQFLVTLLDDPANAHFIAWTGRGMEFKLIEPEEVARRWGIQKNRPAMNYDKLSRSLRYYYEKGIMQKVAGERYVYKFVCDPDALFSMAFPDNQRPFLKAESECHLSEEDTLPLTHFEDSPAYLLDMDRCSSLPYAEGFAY
A further assay concerns the target HSF1 (Homo sapiens, UniProt Q00613 1-529). The conditions noted are these: protein: recombinant; tags: N-terminal GST; chain copies: 3; dsDNA, one strand shown. An outline of the steps: as §1
In another assay the target is T2, SPIC (Homo sapiens, UniProt Q8N5J4 1-248).
T2 sequence: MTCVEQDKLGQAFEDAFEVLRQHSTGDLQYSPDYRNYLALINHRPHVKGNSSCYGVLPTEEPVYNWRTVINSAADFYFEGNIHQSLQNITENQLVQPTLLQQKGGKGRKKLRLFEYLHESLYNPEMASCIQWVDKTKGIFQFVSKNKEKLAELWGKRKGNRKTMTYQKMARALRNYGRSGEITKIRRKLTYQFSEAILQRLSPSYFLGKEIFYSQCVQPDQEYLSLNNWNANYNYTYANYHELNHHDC
The conditions noted are these: protein: recombinant; tags: N-terminal GST; dsDNA, one strand shown. An outline of the steps:
as §1

Another assay concerns the target ELF4 (Homo sapiens, UniProt Q99607 1-663). The note with it: protein: recombinant; tags: N-terminal GST; dsDNA, one strand shown. An outline of the steps: as §1
In the next assay the target is T3, ELK4 (Homo sapiens, UniProt P28324-2 1-405).
T3 sequence: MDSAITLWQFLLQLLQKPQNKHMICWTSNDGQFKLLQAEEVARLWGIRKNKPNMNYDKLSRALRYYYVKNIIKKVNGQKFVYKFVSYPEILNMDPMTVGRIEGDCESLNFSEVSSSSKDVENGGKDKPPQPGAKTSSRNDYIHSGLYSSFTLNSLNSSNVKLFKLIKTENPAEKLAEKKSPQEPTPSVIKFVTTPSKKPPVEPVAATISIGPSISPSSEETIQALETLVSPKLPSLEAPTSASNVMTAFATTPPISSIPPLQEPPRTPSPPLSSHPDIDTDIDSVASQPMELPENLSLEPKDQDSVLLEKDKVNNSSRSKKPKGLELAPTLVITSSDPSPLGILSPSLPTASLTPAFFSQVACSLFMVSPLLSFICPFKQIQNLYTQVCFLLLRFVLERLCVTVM
The note with it: protein: recombinant; tags: N-terminal GST; dsDNA, one strand shown. In short, it runs like this: as §1

Another assay addresses T4, ETV2 (Homo sapiens, UniProt O00321 1-342).
T4 sequence: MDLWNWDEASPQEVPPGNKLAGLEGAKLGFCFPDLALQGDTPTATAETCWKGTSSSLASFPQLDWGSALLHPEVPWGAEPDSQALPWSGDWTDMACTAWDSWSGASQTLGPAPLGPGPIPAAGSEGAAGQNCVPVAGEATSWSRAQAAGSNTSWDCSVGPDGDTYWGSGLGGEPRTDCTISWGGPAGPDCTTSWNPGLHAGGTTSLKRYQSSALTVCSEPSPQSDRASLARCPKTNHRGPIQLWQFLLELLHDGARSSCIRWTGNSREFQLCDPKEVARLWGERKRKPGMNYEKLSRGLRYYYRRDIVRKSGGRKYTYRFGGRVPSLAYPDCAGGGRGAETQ
The conditions noted are these: protein: recombinant; tags: N-terminal GST; dsDNA, one strand shown. In short, it runs like this: as §1

The target of the next assay is T5, ELF3 (Homo sapiens, UniProt P78545 1-371).
T5 sequence: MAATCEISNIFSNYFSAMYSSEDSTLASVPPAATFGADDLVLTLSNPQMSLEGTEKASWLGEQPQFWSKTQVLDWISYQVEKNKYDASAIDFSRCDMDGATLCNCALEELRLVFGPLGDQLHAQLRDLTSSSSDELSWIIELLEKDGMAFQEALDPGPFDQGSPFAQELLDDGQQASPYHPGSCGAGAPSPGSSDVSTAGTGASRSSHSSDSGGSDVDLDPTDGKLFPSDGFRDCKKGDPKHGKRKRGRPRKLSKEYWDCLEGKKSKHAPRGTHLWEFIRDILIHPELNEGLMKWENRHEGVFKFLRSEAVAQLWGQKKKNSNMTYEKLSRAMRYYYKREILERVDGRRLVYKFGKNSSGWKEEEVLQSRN
The conditions noted are these: protein: recombinant; tags: N-terminal GST; dsDNA, one strand shown. An outline of the steps: as §1

The target in the next assay is CRX (Homo sapiens, UniProt O43186 1-299). The conditions noted are these: protein: recombinant; tags: N-terminal GST; dsDNA, one strand shown. In short, it runs like this:
as §1

A further assay deals with ETV1 (Homo sapiens, UniProt P50549 1-477). The conditions noted are these: protein: recombinant; tags: N-terminal GST; dsDNA, one strand shown. In short, it runs like this: as §1
Sequence of ETV1 (P50549 whole entry): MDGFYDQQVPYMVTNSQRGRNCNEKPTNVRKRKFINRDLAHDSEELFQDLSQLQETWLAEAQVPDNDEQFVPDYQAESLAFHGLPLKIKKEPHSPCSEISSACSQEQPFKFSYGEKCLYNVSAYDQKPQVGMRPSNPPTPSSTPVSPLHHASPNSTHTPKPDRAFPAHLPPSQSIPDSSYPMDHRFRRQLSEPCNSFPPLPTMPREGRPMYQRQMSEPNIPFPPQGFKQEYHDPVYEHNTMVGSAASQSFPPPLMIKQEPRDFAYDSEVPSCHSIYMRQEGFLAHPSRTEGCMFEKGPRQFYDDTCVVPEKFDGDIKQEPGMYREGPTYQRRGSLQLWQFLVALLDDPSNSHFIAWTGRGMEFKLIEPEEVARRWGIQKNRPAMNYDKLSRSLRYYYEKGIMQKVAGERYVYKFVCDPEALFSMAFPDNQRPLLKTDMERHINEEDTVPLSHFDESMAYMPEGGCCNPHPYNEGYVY
The target of the next assay is T6, ERF (Homo sapiens, UniProt P50548 1-548).
T6 sequence: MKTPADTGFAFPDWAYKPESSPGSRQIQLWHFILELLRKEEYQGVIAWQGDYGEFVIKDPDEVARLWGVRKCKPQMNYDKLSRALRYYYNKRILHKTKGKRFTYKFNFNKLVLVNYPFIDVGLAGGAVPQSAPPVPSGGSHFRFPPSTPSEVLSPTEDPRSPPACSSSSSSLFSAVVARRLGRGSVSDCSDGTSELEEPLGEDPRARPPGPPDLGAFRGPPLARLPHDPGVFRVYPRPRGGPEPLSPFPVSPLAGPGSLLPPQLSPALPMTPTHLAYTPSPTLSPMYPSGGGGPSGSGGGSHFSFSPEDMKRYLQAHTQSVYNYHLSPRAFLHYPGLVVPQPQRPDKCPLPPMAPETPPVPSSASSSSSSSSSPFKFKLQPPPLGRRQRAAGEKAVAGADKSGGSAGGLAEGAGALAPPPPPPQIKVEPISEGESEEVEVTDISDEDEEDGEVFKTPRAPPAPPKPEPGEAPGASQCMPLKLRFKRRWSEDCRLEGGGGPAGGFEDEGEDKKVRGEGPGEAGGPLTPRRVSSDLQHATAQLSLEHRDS
The conditions noted are these: protein: recombinant; tags: N-terminal GST; dsDNA, one strand shown. An outline of the steps:
as §1

In a further assay the target is T7, ETV3L (Homo sapiens, UniProt Q6ZN32 1-361).
T7 sequence: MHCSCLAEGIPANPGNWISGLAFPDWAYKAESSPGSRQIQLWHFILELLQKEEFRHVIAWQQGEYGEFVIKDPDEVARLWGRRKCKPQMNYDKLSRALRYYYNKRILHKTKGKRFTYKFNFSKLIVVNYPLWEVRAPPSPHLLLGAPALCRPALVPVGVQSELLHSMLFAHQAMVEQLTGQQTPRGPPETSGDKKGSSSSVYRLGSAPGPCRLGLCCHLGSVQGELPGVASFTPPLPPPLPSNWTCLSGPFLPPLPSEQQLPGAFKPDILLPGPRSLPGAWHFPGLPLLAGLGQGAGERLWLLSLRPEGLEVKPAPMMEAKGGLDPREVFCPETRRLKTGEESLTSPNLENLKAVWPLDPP
The conditions noted are these: protein: recombinant; tags: N-terminal GST; dsDNA, one strand shown. In short, it runs like this:
as §1

The next assay has as its target T8, ETS2 (Homo sapiens, UniProt P15036 1-469).
T8 sequence: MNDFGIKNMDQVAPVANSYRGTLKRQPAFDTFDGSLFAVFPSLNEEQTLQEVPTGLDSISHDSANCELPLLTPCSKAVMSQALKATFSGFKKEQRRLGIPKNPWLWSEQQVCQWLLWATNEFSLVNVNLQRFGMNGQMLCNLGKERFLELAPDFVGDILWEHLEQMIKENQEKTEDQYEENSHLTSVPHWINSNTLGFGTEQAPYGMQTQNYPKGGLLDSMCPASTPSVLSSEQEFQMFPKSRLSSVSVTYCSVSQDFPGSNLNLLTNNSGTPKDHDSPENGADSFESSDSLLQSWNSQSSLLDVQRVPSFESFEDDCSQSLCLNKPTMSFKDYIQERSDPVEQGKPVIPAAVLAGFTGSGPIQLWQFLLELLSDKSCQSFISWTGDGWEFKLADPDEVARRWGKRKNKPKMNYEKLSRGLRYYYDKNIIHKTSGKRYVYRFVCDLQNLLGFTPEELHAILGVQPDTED
The note with it: protein: recombinant; tags: N-terminal GST; dsDNA, one strand shown. In short, it runs like this: as §1

A further assay has as its target T9, SPDEF (Homo sapiens, UniProt O95238 1-335).
T9 sequence: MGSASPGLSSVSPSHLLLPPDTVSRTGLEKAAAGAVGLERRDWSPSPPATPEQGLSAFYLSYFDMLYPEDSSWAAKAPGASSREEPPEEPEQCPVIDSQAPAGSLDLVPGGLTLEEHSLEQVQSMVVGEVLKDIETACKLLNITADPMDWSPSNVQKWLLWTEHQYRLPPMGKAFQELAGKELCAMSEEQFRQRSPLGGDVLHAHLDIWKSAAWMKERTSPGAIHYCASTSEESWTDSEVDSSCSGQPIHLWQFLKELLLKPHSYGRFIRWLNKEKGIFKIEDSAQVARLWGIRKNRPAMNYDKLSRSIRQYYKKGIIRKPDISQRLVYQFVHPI
The note with it: protein: recombinant; tags: N-terminal GST; dsDNA, one strand shown. An outline of the steps: as §1

The next assay has as its target T10, ETV7 (Homo sapiens, UniProt Q9Y603 1-341).
T10 sequence: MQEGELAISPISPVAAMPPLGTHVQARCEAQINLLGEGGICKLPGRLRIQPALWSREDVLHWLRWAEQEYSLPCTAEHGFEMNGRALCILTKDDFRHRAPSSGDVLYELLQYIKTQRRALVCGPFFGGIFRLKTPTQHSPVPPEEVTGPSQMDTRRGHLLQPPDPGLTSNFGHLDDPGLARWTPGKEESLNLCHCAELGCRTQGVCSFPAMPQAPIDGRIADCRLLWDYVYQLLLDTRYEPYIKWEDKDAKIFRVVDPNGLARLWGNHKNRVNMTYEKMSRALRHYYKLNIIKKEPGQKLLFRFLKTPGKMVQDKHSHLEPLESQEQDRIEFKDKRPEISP
The note with it: protein: recombinant; tags: N-terminal GST; dsDNA, one strand shown. In short, it runs like this:
as §1

A further assay has as its target T11, ELF5 (Homo sapiens, UniProt Q9UKW6-2 1-255).
T11 sequence: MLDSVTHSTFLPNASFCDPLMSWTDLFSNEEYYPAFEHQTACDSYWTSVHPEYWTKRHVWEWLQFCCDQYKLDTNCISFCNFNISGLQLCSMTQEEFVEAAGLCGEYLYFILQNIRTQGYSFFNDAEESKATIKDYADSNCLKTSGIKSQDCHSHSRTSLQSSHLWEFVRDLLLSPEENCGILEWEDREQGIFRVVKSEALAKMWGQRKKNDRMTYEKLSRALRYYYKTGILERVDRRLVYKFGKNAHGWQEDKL
The conditions noted are these: protein: recombinant; tags: N-terminal GST; dsDNA, one strand shown. An outline of the steps:
as §1

The target in the next assay is T12, ETV3 (Homo sapiens, UniProt P41162-2 1-143).
T12 sequence: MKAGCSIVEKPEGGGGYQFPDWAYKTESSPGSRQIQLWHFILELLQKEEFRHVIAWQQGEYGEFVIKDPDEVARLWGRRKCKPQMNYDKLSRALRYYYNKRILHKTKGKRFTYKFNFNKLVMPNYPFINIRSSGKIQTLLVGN
The note with it: protein: recombinant; tags: N-terminal GST; dsDNA, one strand shown. An outline of the steps:
as §1

The target in another assay is ETV6 (Homo sapiens, UniProt P41212 1-452). The conditions noted are these: protein: recombinant; tags: N-terminal GST; dsDNA, one strand shown. An outline of the steps:
as §1

Sequence of CRX (O43186 whole entry): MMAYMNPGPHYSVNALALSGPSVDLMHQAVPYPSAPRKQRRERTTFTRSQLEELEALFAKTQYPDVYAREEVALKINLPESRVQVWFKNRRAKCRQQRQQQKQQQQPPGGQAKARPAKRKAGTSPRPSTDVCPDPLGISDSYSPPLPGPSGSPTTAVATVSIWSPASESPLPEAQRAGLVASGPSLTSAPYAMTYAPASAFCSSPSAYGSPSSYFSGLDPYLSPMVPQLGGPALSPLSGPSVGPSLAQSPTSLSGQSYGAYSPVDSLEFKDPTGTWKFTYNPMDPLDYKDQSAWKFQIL
Sequence of HSF1 (Q00613 whole entry): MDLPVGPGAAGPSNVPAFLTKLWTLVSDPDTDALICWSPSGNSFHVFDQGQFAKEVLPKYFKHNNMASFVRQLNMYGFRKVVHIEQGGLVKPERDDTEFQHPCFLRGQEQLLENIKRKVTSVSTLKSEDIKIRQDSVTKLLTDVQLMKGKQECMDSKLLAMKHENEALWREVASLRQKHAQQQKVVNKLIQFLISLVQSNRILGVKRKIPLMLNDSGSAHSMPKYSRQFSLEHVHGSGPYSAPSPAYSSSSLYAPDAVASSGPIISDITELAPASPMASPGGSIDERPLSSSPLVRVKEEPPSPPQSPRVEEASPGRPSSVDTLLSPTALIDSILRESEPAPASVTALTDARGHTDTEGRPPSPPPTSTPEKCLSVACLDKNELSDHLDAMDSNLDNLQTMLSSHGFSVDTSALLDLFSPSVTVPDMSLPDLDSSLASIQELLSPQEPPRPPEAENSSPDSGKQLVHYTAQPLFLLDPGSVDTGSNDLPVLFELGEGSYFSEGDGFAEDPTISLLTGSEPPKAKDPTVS
Sequence of ETV6 (P41212 whole entry): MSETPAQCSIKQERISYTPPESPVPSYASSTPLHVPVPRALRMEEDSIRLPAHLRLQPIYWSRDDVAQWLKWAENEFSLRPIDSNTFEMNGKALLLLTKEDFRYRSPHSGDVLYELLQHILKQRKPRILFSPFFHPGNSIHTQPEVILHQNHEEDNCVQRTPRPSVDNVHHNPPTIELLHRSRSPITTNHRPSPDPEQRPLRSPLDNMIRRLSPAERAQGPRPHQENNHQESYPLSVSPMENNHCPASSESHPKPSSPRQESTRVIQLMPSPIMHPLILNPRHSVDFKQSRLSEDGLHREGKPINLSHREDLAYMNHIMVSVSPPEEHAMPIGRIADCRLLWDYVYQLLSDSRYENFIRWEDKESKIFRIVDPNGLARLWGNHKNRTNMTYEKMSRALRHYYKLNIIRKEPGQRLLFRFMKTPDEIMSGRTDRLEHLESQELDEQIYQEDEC
Sequence of ELF4 (Q99607 whole entry): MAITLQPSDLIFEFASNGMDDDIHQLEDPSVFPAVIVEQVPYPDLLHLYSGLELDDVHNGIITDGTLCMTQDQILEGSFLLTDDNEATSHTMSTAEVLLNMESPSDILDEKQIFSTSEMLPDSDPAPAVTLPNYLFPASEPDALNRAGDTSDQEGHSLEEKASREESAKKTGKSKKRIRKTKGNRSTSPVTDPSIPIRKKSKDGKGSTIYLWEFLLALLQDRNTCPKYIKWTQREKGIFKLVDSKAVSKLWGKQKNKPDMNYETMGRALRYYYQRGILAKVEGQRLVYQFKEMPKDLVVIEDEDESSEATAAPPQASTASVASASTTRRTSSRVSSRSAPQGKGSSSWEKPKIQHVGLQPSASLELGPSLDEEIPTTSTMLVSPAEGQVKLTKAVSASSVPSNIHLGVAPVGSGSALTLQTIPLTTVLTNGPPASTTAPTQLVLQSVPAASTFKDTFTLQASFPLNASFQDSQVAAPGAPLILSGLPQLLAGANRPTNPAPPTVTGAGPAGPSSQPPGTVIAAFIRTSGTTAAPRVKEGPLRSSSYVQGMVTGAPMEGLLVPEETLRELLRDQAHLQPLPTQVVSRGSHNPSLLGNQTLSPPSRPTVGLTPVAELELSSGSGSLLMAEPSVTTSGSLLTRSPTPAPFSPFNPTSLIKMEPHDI

With TGTTTT, the binding signal in the assay with FEV was 1.24 fold enrichment (6-mer frequency, TF over GST control); with ETV5, 1.42 fold enrichment (6-mer frequency, TF over GST control); in the assay with HSF1 it was 1.21 fold enrichment (6-mer frequency, TF over GST control); with SPIC, 1.36 fold enrichment (6-mer frequency, TF over GST control); in the assay with ELF4, 1.37 fold enrichment (6-mer frequency, TF over GST control); with ELK4, 1.35 fold enrichment (6-mer frequency, TF over GST control). Also, the binding signal in the assay with ETV2 is 1.38 fold enrichment (6-mer frequency, TF over GST control); in the assay with ELF3 it was 1.33 fold enrichment (6-mer frequency, TF over GST control); with CRX, 1.23 fold enrichment (6-mer frequency, TF over GST control); in the assay with ETV1, 1.29 fold enrichment (6-mer frequency, TF over GST control); in the assay with ERF, 1.26 fold enrichment (6-mer frequency, TF over GST control); with ETV3L, 1.37 fold enrichment (6-mer frequency, TF over GST control). Also, the binding signal in the assay with ETS2 is 1.36 fold enrichment (6-mer frequency, TF over GST control); with SPDEF it was 1.41 fold enrichment (6-mer frequency, TF over GST control); with ETV7 it was 1.28 fold enrichment (6-mer frequency, TF over GST control); with ELF5 it was 1.48 fold enrichment (6-mer frequency, TF over GST control); in the assay with ETV3, 1.46 fold enrichment (6-mer frequency, TF over GST control); with ETV6 it was 1.39 fold enrichment (6-mer frequency, TF over GST control).
